The values below come from PubChem BioAssay (NCATS).

Where “and” joins values, the source holds several entries; their conditions need not be identical. Identical values can stand only once. Records with an inconclusive call do not appear. Calls of active or inactive are those of the source. Calls follow the shape of the dose curve; as a rule, active = well fitted cell-killing curve with a large enough effect; inconclusive = small, poorly fitted or top-dose-only effect; inactive = no such curve, though single readings can be large or run the other way.
Potency is read from the fitted curve at half-maximal effect.

The nature of the first assay: qHTS of pediatric cancer cell lines to identify multiple opportunities for drug repurposing: Primary screen for SK-N-SH cells (AID 1347098). Also: nearly all actives have a fitted effect of over 65% in size. Conditions: SK-N-SH viability, CellTiter-Glo luminescence, 48 h; series mostly up to 57 µM. The method in brief: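 Cells (500-1,000/well) rested 5 h, then received compounds for 48 h; metabolically active cells were measured by CellTiter-Glo luminescence. Final concentrations spanned up to 46 µM (MIPE, 11-point) or 0.59 nM-46 µM (NPC, 8-point) in primary screens, 11-point in follow-ups.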
On the technique in general: qHTS replaces the single test concentration by a dilution series.
As to `CC(=O)Oc1ccccc1C(=O)Nc1ncc([N+](=O)[O-])s1`, the Potency entry is “inactive”.

Consider `OCc1ccc(-c2nn(Cc3ccccc3)c3ccccc23)o1`, for which the Potency entry is “inactive”.

For the molecule `COc1cc2nc(N3CCCN(C)CC3)nc(NC3CCN(Cc4ccccc4)CC3)c2cc1OC`, the Potency was 9.61 µM (active).

As for `NC(=O)c1cccnc1`, the Potency entry was “inactive”.

Consider `COC(=O)Nc1nc2ccc(S(=O)c3ccccc3)cc2[nH]1` (stereo not given), for which the Potency was 1.54 µM (active) and 19.2 µM (active).

As to `N=C(N)c1ccc(OCCCCCOc2ccc(C(=N)N)cc2)cc1`, the Potency is 9.61 µM (active).

With `Cc1c(-c2ccc(O)cc2)n(Cc2ccc(OCCN3CCCCCC3)cc2)c2ccc(O)cc12`, the Potency result was “inactive”.

For the molecule `COc1ccc2cc3[n+](cc2c1OC)CCc1cc2c(cc1-3)OCO2`, the Potency result was “inactive”.

Turning to `CCC(C)(C)c1ccc(CC(C)CN2C[C@@H](C)O[C@@H](C)C2)cc1` (stereo not given in full), the Potency entry was “inactive”.

Regarding `CNCC[C@H](Oc1cccc2ccccc12)c1cccs1`, the Potency is 19.4 µM (active) and 5.41 µM (active).

For `CC(=O)[C@H]1CC[C@H]2[C@@H]3CCC4=CC(=O)CC[C@]4(C)[C@H]3CC[C@]12C`, the Potency was 12.1 µM (active).

As to `CCCCc1oc2ccc(NS(C)(=O)=O)cc2c1C(=O)c1ccc(OCCCN(CCCC)CCCC)cc1`, the Potency was 27.1 µM (active) and 17.2 µM (active).

In the case of `O[C@@H](CNC[C@H](O)[C@H]1CCc2cc(F)ccc2O1)[C@@H]1CCc2cc(F)ccc2O1`, the Potency was 27.3 µM (active).

For `CN(C)c1ccc(C(=C2C=CC(=[N+](C)C)C=C2)c2ccc(N(C)C)cc2)cc1`, the Potency was 1.09 µM (active) and 2.41 µM (active).

In the case of `Oc1c(Cl)cc(Cl)c2cccnc12`, the Potency is 3.86 µM (active) and 30.4 µM (active).

Regarding `CCOC(=O)[C@H](CCc1ccccc1)N[C@H]1CCc2ccccc2N(CC(=O)O)C1=O`, the Potency is 24.1 µM (active).

In the case of `Cc1ccc(S(=O)(=O)N[C@@H](Cc2ccccc2)C(=O)CCl)cc1`, the Potency is 21.5 µM (active).

As for `CCOC(=O)c1ccc(C#Cc2ccc3c(c2)C(C)(C)CCS3)nc1`, the Potency entry is “inactive”.

As for `S=P(N1CC1)(N1CC1)N1CC1`, the Potency entry was “inactive”.

In the case of `COC(=O)Nc1nc2ccc(C(=O)c3ccccc3)cc2[nH]1`, the Potency was 8.57 µM (active).

On to `NC(=O)c1ccc2[nH]ccc2c1`, for which the Potency entry is “inactive”.

Turning to `COc1cc2ncnc(Nc3cccc(Cl)c3)c2cc1OC`, the Potency is 8.57 µM (active).

As to `CN(Cc1cc(Br)cc(Br)c1N)C1CCCCC1`, the Potency result is “inactive”.

In the case of `Cc1cccc(N(C)C(=S)Oc2ccc3ccccc3c2)c1`, the Potency is 15.2 µM (active).

The next assay can be described thus: qHTS of pediatric cancer cell lines to identify multiple opportunities for drug repurposing: Primary screen for NB1643 cells (AID 1347099). Also: nearly all actives have a fitted effect of over 50% in size. Conditions: NB1643 neuroblastoma viability, CellTiter-Glo luminescence, 48 h; series mostly up to 46 µM. In a few lines:
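Phenotypic viability qHTS, 48 h compound exposure, CellTiter-Glo luminescence read-out; multi-concentration dosing so that potency and efficacy derive directly from the primary screen's curves.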
As for `CC(=O)Oc1ccccc1C(=O)Nc1ncc([N+](=O)[O-])s1`, the Potency was 42.9 µM (active) and 21.1 µM (active).

As for `CCC(=O)O[C@]1(C(=O)SCF)[C@H](C)C[C@H]2[C@@H]3C[C@H](F)C4=CC(=O)C=C[C@]4(C)[C@@]3(F)[C@@H](O)C[C@@]21C`, the Potency entry is “inactive”.

Turning to `NC(=O)c1cccnc1`, the Potency result is “inactive”.

As for `COc1ccc2cc3[n+](cc2c1OC)CCc1cc2c(cc1-3)OCO2`, the Potency is 15 µM (active) and 18.7 µM (active).

Take `CCC(C)(C)c1ccc(CC(C)CN2C[C@@H](C)O[C@@H](C)C2)cc1` (stereo not given in full): the Potency result was “inactive”.

Turning to `CN(C)c1ccc(C(=C2C=CC(=[N+](C)C)C=C2)c2ccc(N(C)C)cc2)cc1`, the Potency is 3.35 µM (active) and 7.43 µM (active).

For the molecule `O=S(=O)(c1cccc2cnccc12)N1CCCNCC1`, the Potency entry is “inactive”.

With `Cc1ccc(S(=O)(=O)N[C@@H](Cc2ccccc2)C(=O)CCl)cc1`, the Potency is 20900 nM (active).

Take `C[C@@H](NCCCc1cccc(C(F)(F)F)c1)c1cccc2ccccc12`: the Potency result was “inactive”.

In the case of `CCOC(=O)c1ccc(C#Cc2ccc3c(c2)C(C)(C)CCS3)nc1`, the Potency entry is “inactive”.

`S=P(N1CC1)(N1CC1)N1CC1`: the Potency was 93.5 nM (active).

As to `NC(=O)c1ccc2[nH]ccc2c1`, the Potency result was “inactive”.

Take `COc1cc2ncnc(Nc3cccc(Cl)c3)c2cc1OC`: the Potency was 372 nM (active).

As for `CN(Cc1cc(Br)cc(Br)c1N)C1CCCCC1`, the Potency entry was “inactive”.

Another assay is described as follows: qHTS of pediatric cancer cell lines to identify multiple opportunities for drug repurposing: Primary screen for LAN-5 cells (AID 1347100). Conditions: LAN-5 neuroblastoma viability, CellTiter-Glo luminescence, 48 h; series mostly up to 46 µM. The method in brief: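 Cells (500-1,000/well) in growth media were settled 5 h at 37 degrees C, then given compounds for 48 h. Viability was read as CellTiter-Glo luminescence. Primary runs used MIPE at 11 points (0.78 nM-46 µM) and NPC at 8 points (0.59 nM-46 µM); follow-ups used 11 points.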
With `CC(=O)Oc1ccccc1C(=O)Nc1ncc([N+](=O)[O-])s1`, the Potency was 27 µM (active) and 15 µM (active).

Regarding `OCc1ccc(-c2nn(Cc3ccccc3)c3ccccc23)o1`, the Potency entry is “inactive”.

Take `COc1cc2nc(N3CCCN(C)CC3)nc(NC3CCN(Cc4ccccc4)CC3)c2cc1OC`: the Potency is 8.33 µM (active).

In the case of `O=C(O)c1ccc(-n2nc(-c3ccccc3O)nc2-c2ccccc2O)cc1`, the Potency entry is “inactive”.

Take `CCC(=O)O[C@]1(C(=O)SCF)[C@H](C)C[C@H]2[C@@H]3C[C@H](F)C4=CC(=O)C=C[C@]4(C)[C@@]3(F)[C@@H](O)C[C@@]21C`: the Potency entry was “inactive”.

Regarding `NC(=O)c1cccnc1`, the Potency result is “inactive”.

For the molecule `COC(=O)Nc1nc2ccc(S(=O)c3ccccc3)cc2[nH]1` (stereo not given), the Potency was 944 nM (active) and 11.8 µM (active).

For `COc1ccc2cc3[n+](cc2c1OC)CCc1cc2c(cc1-3)OCO2`, the Potency is 10.6 µM (active) and 16.6 µM (active).

Regarding `CCC(C)(C)c1ccc(CC(C)CN2C[C@@H](C)O[C@@H](C)C2)cc1` (stereo not given in full), the Potency result is “inactive”.

On to `CNCC[C@H](Oc1cccc2ccccc12)c1cccs1`, for which the Potency result was “inactive”.

For the molecule `CCCCc1oc2ccc(NS(C)(=O)=O)cc2c1C(=O)c1ccc(OCCCN(CCCC)CCCC)cc1`, the Potency was 11.8 µM (active) and 18.8 µM (active).

Consider `CN(C)c1ccc(C(=C2C=CC(=[N+](C)C)C=C2)c2ccc(N(C)C)cc2)cc1`, for which the Potency was 1.68 µM (active) and 526 nM (active).

`Oc1c(Cl)cc(Cl)c2cccnc12`: the Potency was 5.96 µM (active) and 18.7 µM (active).

Turning to `O=S(=O)(c1cccc2cnccc12)N1CCCNCC1`, the Potency result was “inactive”.

In the case of `Cc1ccc(S(=O)(=O)N[C@@H](Cc2ccccc2)C(=O)CCl)cc1`, the Potency is 16.6 µM (active).

`C[C@@H](NCCCc1cccc(C(F)(F)F)c1)c1cccc2ccccc12`: the Potency result was “inactive”.

As to `S=P(N1CC1)(N1CC1)N1CC1`, the Potency is 18.7 µM (active).

Take `COC(=O)Nc1nc2ccc(C(=O)c3ccccc3)cc2[nH]1`: the Potency was 0.469 µM (active).

For `Nc1nc(F)nc2c1ncn2[C@@H]1O[C@H](CO)[C@@H](O)[C@@H]1O`, the Potency was 11.9 µM (active) and 469 nM (active).

On to `NC(=O)c1ccc2[nH]ccc2c1`, for which the Potency result is “inactive”.

As for `CN(Cc1cc(Br)cc(Br)c1N)C1CCCCC1`, the Potency result was “inactive”.

Take `Cc1cccc(N(C)C(=S)Oc2ccc3ccccc3c2)c1`: the Potency result was “inactive”.
